From paper PMC11006913
Positions count from the first letter of the chain named.

What was measured:
Experiment in all cases: PBM; 200 nM protein, PBS
Details in all cases: dsDNA, one strand shown
HOXC9 [1] = target: HOXC9 (Homo sapiens, UniProt P31274 178-260, K195R)
HOXA2 [2] = target: HOXA2 (Homo sapiens, UniProt O43364 129-215, R185T)
HOXC9 [3] = target: HOXC9 (Homo sapiens, UniProt P31274 178-260)
HOXC9 [4] = target: HOXC9 (Homo sapiens, UniProt P31274 178-260, R193K)
HOXA2 [5] = target: HOXA2 (Homo sapiens, UniProt O43364 129-215, R185K)
Chain of HOXA2 (Homo sapiens, UniProt O43364 129-215, R185K) (O43364 129-215 R185K): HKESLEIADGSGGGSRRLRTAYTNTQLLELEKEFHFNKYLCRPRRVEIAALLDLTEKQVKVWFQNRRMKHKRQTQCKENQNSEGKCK

HOXC9 [6] = target: HOXC9 (Homo sapiens, UniProt P31274 178-260, R222W)
Chain of HOXC9 (Homo sapiens, UniProt P31274 178-260, R222W) (P31274 178-260 R222W): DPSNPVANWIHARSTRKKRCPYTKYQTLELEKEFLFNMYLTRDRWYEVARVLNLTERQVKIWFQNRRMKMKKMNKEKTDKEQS

HOXA2 [7] = target: HOXA2 (Homo sapiens, UniProt O43364 129-215, Y150S)
Chain of HOXA2 (Homo sapiens, UniProt O43364 129-215, Y150S) (O43364 129-215 Y150S): as the sequence (O43364 129-215 R185K) above, with Y22S, K57R counted along it

HOXA2 [8] = target: HOXA2 (Homo sapiens, UniProt O43364 129-215)
Chain of HOXA2 (Homo sapiens, UniProt O43364 129-215) (O43364 129-215): as the sequence (O43364 129-215 R185K) above, with K57R counted along it

ALX3 [9] = target: ALX3 (Homo sapiens, UniProt O95076 139-225, N203Q)
Chain of ALX3 (Homo sapiens, UniProt O95076 139-225, N203Q) (O95076 139-225 N203Q): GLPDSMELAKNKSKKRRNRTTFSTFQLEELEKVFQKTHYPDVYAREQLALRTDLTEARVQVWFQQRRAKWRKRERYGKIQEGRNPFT

ALX3 [10] = target: ALX3 (Homo sapiens, UniProt O95076 139-225)
Chain of ALX3 (Homo sapiens, UniProt O95076 139-225) (O95076 139-225): as the sequence (O95076 139-225 N203Q) above, with Q65N counted along it

ALX3 [11] = target: ALX3 (Homo sapiens, UniProt O95076 139-225, L168Q)
Chain of ALX3 (Homo sapiens, UniProt O95076 139-225, L168Q) (O95076 139-225 L168Q): as the sequence (O95076 139-225 N203Q) above, with L30Q, Q65N counted along it

ALX3 [12] = target: ALX3 (Homo sapiens, UniProt O95076 139-225, L168V)
Chain of ALX3 (Homo sapiens, UniProt O95076 139-225, L168V) (O95076 139-225 L168V): as the sequence (O95076 139-225 N203Q) above, with L30V, Q65N counted along it

ALX3 [13] = target: ALX3 (Homo sapiens, UniProt O95076 139-225, N203S)
Chain of ALX3 (Homo sapiens, UniProt O95076 139-225, N203S) (O95076 139-225 N203S): as the sequence (O95076 139-225 N203Q) above, with Q65S counted along it

MSX2 [14] = target: MSX2 (Homo sapiens, UniProt P35548 130-214, R199I)
Chain of MSX2 (Homo sapiens, UniProt P35548 130-214, R199I) (P35548 130-214 R199I): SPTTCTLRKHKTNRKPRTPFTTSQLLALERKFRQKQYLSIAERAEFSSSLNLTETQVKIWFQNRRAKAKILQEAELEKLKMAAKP

MSX2 [15] = target: MSX2 (Homo sapiens, UniProt P35548 130-214)
Chain of MSX2 (Homo sapiens, UniProt P35548 130-214) (P35548 130-214): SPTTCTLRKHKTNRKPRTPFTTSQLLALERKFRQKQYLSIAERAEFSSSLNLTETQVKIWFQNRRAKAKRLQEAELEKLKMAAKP

MSX2 [16] = target: MSX2 (Homo sapiens, UniProt P35548 130-214, F161Y)
Chain of MSX2 (Homo sapiens, UniProt P35548 130-214, F161Y) (P35548 130-214 F161Y): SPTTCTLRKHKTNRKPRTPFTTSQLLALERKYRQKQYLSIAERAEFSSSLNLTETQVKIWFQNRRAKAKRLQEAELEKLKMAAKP

NKX2-6 [17] = target: T1, NKX2-6 (Homo sapiens, UniProt A6NCS4 118-204)
T1 sequence: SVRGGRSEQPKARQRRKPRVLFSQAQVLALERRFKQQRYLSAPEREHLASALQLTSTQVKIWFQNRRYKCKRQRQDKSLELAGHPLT

NKX2-6 [18] = target: T2, NKX2-6 (Homo sapiens, UniProt A6NCS4 118-204, F151L)
T2 sequence: T1 sequence with F34L

HOXD13 [19] = target: HOXD13 (Homo sapiens, UniProt P35453 263-343, T313R)
Chain of HOXD13 (Homo sapiens, UniProt P35453 263-343, T313R) (P35453 263-343 T313R): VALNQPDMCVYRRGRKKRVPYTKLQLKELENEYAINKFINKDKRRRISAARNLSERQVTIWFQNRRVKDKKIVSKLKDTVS

HOXD13 [20] = target: HOXD13 (Homo sapiens, UniProt P35453 263-343)
Chain of HOXD13 (Homo sapiens, UniProt P35453 263-343) (P35453 263-343): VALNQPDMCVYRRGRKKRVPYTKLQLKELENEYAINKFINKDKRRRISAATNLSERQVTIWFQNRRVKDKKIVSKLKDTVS

NKX2-6 [21] = target: T3, NKX2-6 (Homo sapiens, UniProt A6NCS4 118-204, R150C)
T3 sequence: T1 sequence with R33C

PROP1 [22] = target: PROP1 (Homo sapiens, UniProt O75360 56-141)
Chain of PROP1 (Homo sapiens, UniProt O75360 56-141) (O75360 56-141): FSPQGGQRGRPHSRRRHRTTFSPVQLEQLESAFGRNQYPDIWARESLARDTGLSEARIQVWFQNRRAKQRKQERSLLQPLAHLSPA

PROP1 [23] = target: PROP1 (Homo sapiens, UniProt O75360 56-141, R99H)
Chain of PROP1 (Homo sapiens, UniProt O75360 56-141, R99H) (O75360 56-141 R99H): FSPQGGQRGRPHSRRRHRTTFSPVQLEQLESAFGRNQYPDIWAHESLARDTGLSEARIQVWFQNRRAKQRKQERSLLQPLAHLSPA

HOXD13 [24] = target: HOXD13 (Homo sapiens, UniProt P35453 263-343, T313A)
Chain of HOXD13 (Homo sapiens, UniProt P35453 263-343, T313A) (P35453 263-343 T313A): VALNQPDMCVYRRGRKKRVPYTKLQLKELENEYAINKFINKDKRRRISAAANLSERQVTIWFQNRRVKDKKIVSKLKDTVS

PROP1 [25] = target: PROP1 (Homo sapiens, UniProt O75360 56-141, F88S)
Chain of PROP1 (Homo sapiens, UniProt O75360 56-141, F88S) (O75360 56-141 F88S): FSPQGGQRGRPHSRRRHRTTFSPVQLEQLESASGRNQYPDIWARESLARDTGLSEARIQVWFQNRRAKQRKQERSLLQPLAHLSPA

VAX1 [26] = target: VAX1 (Homo sapiens, UniProt Q5SQQ9 86-172)
Chain of VAX1 (Homo sapiens, UniProt Q5SQQ9 86-172) (Q5SQQ9 86-172): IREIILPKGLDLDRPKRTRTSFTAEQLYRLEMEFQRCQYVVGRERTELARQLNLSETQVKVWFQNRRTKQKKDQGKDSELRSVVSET

VAX1 [27] = target: VAX1 (Homo sapiens, UniProt Q5SQQ9 86-172, T142I)
Chain of VAX1 (Homo sapiens, UniProt Q5SQQ9 86-172, T142I) (Q5SQQ9 86-172 T142I): as the sequence (Q5SQQ9 86-172) above, with T57I counted along it

VAX1 [28] = target: VAX1 (Homo sapiens, UniProt Q5SQQ9 86-172, K157R)
Chain of VAX1 (Homo sapiens, UniProt Q5SQQ9 86-172, K157R) (Q5SQQ9 86-172 K157R): as the sequence (Q5SQQ9 86-172) above, with K72R counted along it

Chain of HOXC9 (Homo sapiens, UniProt P31274 178-260, K195R) (P31274 178-260 K195R): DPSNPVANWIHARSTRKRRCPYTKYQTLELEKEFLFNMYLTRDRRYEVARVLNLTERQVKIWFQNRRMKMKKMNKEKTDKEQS
Chain of HOXC9 (Homo sapiens, UniProt P31274 178-260) (P31274 178-260): as the sequence (P31274 178-260 R222W) above, with W45R counted along it
Chain of HOXC9 (Homo sapiens, UniProt P31274 178-260, R193K) (P31274 178-260 R193K): as the sequence (P31274 178-260 R222W) above, with R16K, W45R counted along it
Chain of HOXA2 (Homo sapiens, UniProt O43364 129-215, R185T) (O43364 129-215 R185T): as the sequence (O43364 129-215 R185K) above, with K57T counted along it

In the case of CACGCGGG, the binding signal (HOXC9 [1]) is reported as 9.44 upbm affinity estimate (log intensity, higher = more binding, comparable within an allelic series), the binding signal (HOXA2 [2]) is reported as 7.04 upbm affinity estimate (log intensity, higher = more binding, comparable within an allelic series) and the binding signal (HOXC9 [3]) is reported as 9.53 upbm affinity estimate (log intensity, higher = more binding, comparable within an allelic series). The binding signal (HOXC9 [4]) was 9.49 upbm affinity estimate (log intensity, higher = more binding, comparable within an allelic series), the binding signal (HOXA2 [5]) was 10.2 upbm affinity estimate (log intensity, higher = more binding, comparable within an allelic series) and the binding signal (HOXC9 [6]) was 9.63 upbm affinity estimate (log intensity, higher = more binding, comparable within an allelic series). For the same sequence, the binding signal (HOXA2 [7]) was 10.4 upbm affinity estimate (log intensity, higher = more binding, comparable within an allelic series) and the binding signal (HOXA2 [8]) was 7.18 upbm affinity estimate (log intensity, higher = more binding, comparable within an allelic series).

With AGGTGGGG the binding signal (HOXC9 [1]) was 9.9 upbm affinity estimate (log intensity, higher = more binding, comparable within an allelic series), the binding signal (HOXA2 [2]) was 7.38 upbm affinity estimate (log intensity, higher = more binding, comparable within an allelic series) and the binding signal (HOXC9 [3]) was 9.9 upbm affinity estimate (log intensity, higher = more binding, comparable within an allelic series). For the same sequence, the binding signal (ALX3 [9]) was 7.84 upbm affinity estimate (log intensity, higher = more binding, comparable within an allelic series), the binding signal (HOXC9 [4]) was 9.81 upbm affinity estimate (log intensity, higher = more binding, comparable within an allelic series) and the binding signal (HOXA2 [5]) was 10.4 upbm affinity estimate (log intensity, higher = more binding, comparable within an allelic series). For the same sequence, the binding signal (ALX3 [10]) was 7.86 upbm affinity estimate (log intensity, higher = more binding, comparable within an allelic series), the binding signal (ALX3 [11]) was 7.87 upbm affinity estimate (log intensity, higher = more binding, comparable within an allelic series) and the binding signal (HOXC9 [6]) was 9.81 upbm affinity estimate (log intensity, higher = more binding, comparable within an allelic series). For the same sequence, the binding signal (ALX3 [12]) was 7.85 upbm affinity estimate (log intensity, higher = more binding, comparable within an allelic series), the binding signal (HOXA2 [7]) was 10.4 upbm affinity estimate (log intensity, higher = more binding, comparable within an allelic series) and the binding signal (ALX3 [13]) was 7.82 upbm affinity estimate (log intensity, higher = more binding, comparable within an allelic series). For the same sequence, the binding signal (HOXA2 [8]) was 7.26 upbm affinity estimate (log intensity, higher = more binding, comparable within an allelic series).

For CTCCACGC, the binding signal (HOXC9 [1]) was 9.69 upbm affinity estimate (log intensity, higher = more binding, comparable within an allelic series), the binding signal (HOXC9 [3]) was 9.61 upbm affinity estimate (log intensity, higher = more binding, comparable within an allelic series) and the binding signal (MSX2 [14]) was 9.56 upbm affinity estimate (log intensity, higher = more binding, comparable within an allelic series). For the same sequence, the binding signal (HOXC9 [4]) was 9.6 upbm affinity estimate (log intensity, higher = more binding, comparable within an allelic series), the binding signal (MSX2 [15]) was 9.47 upbm affinity estimate (log intensity, higher = more binding, comparable within an allelic series) and the binding signal (HOXC9 [6]) was 9.78 upbm affinity estimate (log intensity, higher = more binding, comparable within an allelic series). For the same sequence, the binding signal (MSX2 [16]) was 9.61 upbm affinity estimate (log intensity, higher = more binding, comparable within an allelic series).

With CCTCTCCA the binding signal (HOXC9 [1]) was 9.58 upbm affinity estimate (log intensity, higher = more binding, comparable within an allelic series), the binding signal (HOXC9 [3]) was 9.63 upbm affinity estimate (log intensity, higher = more binding, comparable within an allelic series) and the binding signal (NKX2-6 [17]) was 11.5 upbm affinity estimate (log intensity, higher = more binding, comparable within an allelic series). For the same sequence, the binding signal (HOXC9 [4]) was 9.69 upbm affinity estimate (log intensity, higher = more binding, comparable within an allelic series), the binding signal (NKX2-6 [18]) was 9.51 upbm affinity estimate (log intensity, higher = more binding, comparable within an allelic series) and the binding signal (HOXC9 [6]) was 9.7 upbm affinity estimate (log intensity, higher = more binding, comparable within an allelic series).

In the case of AGTAATAA, the binding signal (HOXC9 [1]) is reported as 12.3 upbm affinity estimate (log intensity, higher = more binding, comparable within an allelic series), the binding signal (HOXC9 [3]) is reported as 12.3 upbm affinity estimate (log intensity, higher = more binding, comparable within an allelic series) and the binding signal (MSX2 [14]) is reported as 11.4 upbm affinity estimate (log intensity, higher = more binding, comparable within an allelic series). The binding signal (HOXC9 [4]) was 12.3 upbm affinity estimate (log intensity, higher = more binding, comparable within an allelic series), the binding signal (MSX2 [15]) was 12.5 upbm affinity estimate (log intensity, higher = more binding, comparable within an allelic series) and the binding signal (HOXC9 [6]) was 10.9 upbm affinity estimate (log intensity, higher = more binding, comparable within an allelic series). The binding signal (MSX2 [16]) was 12.3 upbm affinity estimate (log intensity, higher = more binding, comparable within an allelic series).

In the case of ACGATAAA, the binding signal (HOXC9 [1]) is reported as 11.7 upbm affinity estimate (log intensity, higher = more binding, comparable within an allelic series), the binding signal (HOXC9 [3]) is reported as 11.8 upbm affinity estimate (log intensity, higher = more binding, comparable within an allelic series) and the binding signal (HOXD13 [19]) is reported as 10.1 upbm affinity estimate (log intensity, higher = more binding, comparable within an allelic series). For the same sequence, the binding signal (HOXC9 [4]) was 11.8 upbm affinity estimate (log intensity, higher = more binding, comparable within an allelic series) and the binding signal (HOXD13 [20]) was 10.8 upbm affinity estimate (log intensity, higher = more binding, comparable within an allelic series).

TCCAGGGA was tested, and the binding signal (HOXC9 [1]) was 9.73 upbm affinity estimate (log intensity, higher = more binding, comparable within an allelic series), the binding signal (NKX2-6 [21]) was 9.47 upbm affinity estimate (log intensity, higher = more binding, comparable within an allelic series) and the binding signal (HOXC9 [3]) was 9.67 upbm affinity estimate (log intensity, higher = more binding, comparable within an allelic series). The binding signal (HOXC9 [4]) was 9.68 upbm affinity estimate (log intensity, higher = more binding, comparable within an allelic series) and the binding signal (HOXC9 [6]) was 9.68 upbm affinity estimate (log intensity, higher = more binding, comparable within an allelic series).

For AGCCGTGG, the binding signal (HOXC9 [1]) was 9.64 upbm affinity estimate (log intensity, higher = more binding, comparable within an allelic series), the binding signal (HOXC9 [3]) was 9.68 upbm affinity estimate (log intensity, higher = more binding, comparable within an allelic series) and the binding signal (HOXD13 [19]) was 9.67 upbm affinity estimate (log intensity, higher = more binding, comparable within an allelic series). The binding signal (HOXC9 [4]) was 9.58 upbm affinity estimate (log intensity, higher = more binding, comparable within an allelic series), the binding signal (HOXD13 [20]) was 9.7 upbm affinity estimate (log intensity, higher = more binding, comparable within an allelic series) and the binding signal (PROP1 [22]) was 6.79 upbm affinity estimate (log intensity, higher = more binding, comparable within an allelic series). The binding signal (PROP1 [23]) was 6.82 upbm affinity estimate (log intensity, higher = more binding, comparable within an allelic series), the binding signal (HOXD13 [24]) was 9.83 upbm affinity estimate (log intensity, higher = more binding, comparable within an allelic series) and the binding signal (HOXC9 [6]) was 9.77 upbm affinity estimate (log intensity, higher = more binding, comparable within an allelic series). The binding signal (PROP1 [25]) was 6.72 upbm affinity estimate (log intensity, higher = more binding, comparable within an allelic series).

With CCTCCCAG the binding signal (HOXC9 [1]) was 9.59 upbm affinity estimate (log intensity, higher = more binding, comparable within an allelic series), the binding signal (HOXC9 [3]) was 9.7 upbm affinity estimate (log intensity, higher = more binding, comparable within an allelic series) and the binding signal (ALX3 [9]) was 7.74 upbm affinity estimate (log intensity, higher = more binding, comparable within an allelic series). The binding signal (HOXC9 [4]) was 9.59 upbm affinity estimate (log intensity, higher = more binding, comparable within an allelic series), the binding signal (ALX3 [10]) was 7.69 upbm affinity estimate (log intensity, higher = more binding, comparable within an allelic series) and the binding signal (VAX1 [26]) was 7.07 upbm affinity estimate (log intensity, higher = more binding, comparable within an allelic series). The binding signal (ALX3 [11]) was 7.76 upbm affinity estimate (log intensity, higher = more binding, comparable within an allelic series), the binding signal (HOXC9 [6]) was 9.67 upbm affinity estimate (log intensity, higher = more binding, comparable within an allelic series) and the binding signal (ALX3 [12]) was 7.74 upbm affinity estimate (log intensity, higher = more binding, comparable within an allelic series). For the same sequence, the binding signal (VAX1 [27]) was 7.13 upbm affinity estimate (log intensity, higher = more binding, comparable within an allelic series), the binding signal (ALX3 [13]) was 7.72 upbm affinity estimate (log intensity, higher = more binding, comparable within an allelic series) and the binding signal (VAX1 [28]) was 6.95 upbm affinity estimate (log intensity, higher = more binding, comparable within an allelic series).

ATATGAAA was tested, and the binding signal (HOXC9 [1]) was 11.4 upbm affinity estimate (log intensity, higher = more binding, comparable within an allelic series), the binding signal (HOXC9 [3]) was 11.3 upbm affinity estimate (log intensity, higher = more binding, comparable within an allelic series) and the binding signal (HOXC9 [4]) was 11.4 upbm affinity estimate (log intensity, higher = more binding, comparable within an allelic series).
